Assay results reported in PubChem BioAssay (NCATS).
Inconclusive results are not listed. Activity calls are given as the source filed them. The call rests on the fitted dose curve; in most records, active means well fitted curve in the direction sought with a large enough effect; inconclusive means small, poorly fitted or top-dose-only effect, or another doubt; inactive means no such curve, though single readings can be large; an effect the other way counts as inactive or inconclusive.

Columns and labels:
HACAT = assay: qHTS assay to identify novel small-molecules to repurpose for Merkel cell carcinoma treatment (AID 1296009); details: MCC and control cell lines, CellTiter-Glo viability, 72 h; at 44.8 µM (top of the series) unless noted; further: nearly all actives have a fitted effect of over 60% in size
Summary of the method: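 Viability readout: ATP luminescence (CellTiter-Glo) after 72 hr drug exposure at 37 degree celsius. Dose-response format was 8 points for NPC and 11 points for MIPE; data normalized to in-plate controls.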

C33A = assay: Primary qHTS to identify gynecologic anti-cancer compounds using libraries of approved drugs and bioactive compounds (AID 1345084); details: Gynecologic cancer cell panel viability, ATPlite luminescence, 48 h; series mostly up to 57.5 µM; further: on the % scale 0 is the no-effect control and ±100 the full control effect; nearly all actives have a fitted effect of over 55% in size
Summary of the method: (§1)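 ATP-based viability (ATPlite), 1,000 cells/well, 16 h pre-incubation, 48 h compound at 37 C, 5% CO2, 15 min RT before read.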

CAOV3 = assay: as above; details: Gynecologic cancer cell panel viability, ATPlite luminescence, 48 h; series mostly up to 57.5 µM
Summary of the method: as §1

CASKI = assay: as above; details: Gynecologic cancer cell panel viability, ATPlite luminescence, 48 h; series mostly up to 57.5 µM
Summary of the method: as §1

Es-2 = assay: as above; details: Gynecologic cancer cell panel viability, ATPlite luminescence, 48 h; series mostly up to 57.5 µM
Summary of the method: as §1

HeLa = assay: as above; details: Gynecologic cancer cell panel viability, ATPlite luminescence, 48 h; series mostly up to 57.5 µM
Summary of the method: as §1

Hek293T = assay: as above; details: Gynecologic cancer cell panel viability, ATPlite luminescence, 48 h, control line for the selectivity index; series mostly up to 57.5 µM
Summary of the method: as §1

JEG-3 = assay: as above; details: Gynecologic cancer cell panel viability, ATPlite luminescence, 48 h; series mostly up to 57.5 µM
Summary of the method: as §1

CC(NC(=O)c1ccccc1N)C(=O)O (stereo unspecified)
inactive: outcome (HACAT) | Potency (C33A) | Potency (CAOV3) | outcome (CASKI) | Potency (Es-2) | Potency (HeLa) | Potency (Hek293T) | Potency (JEG-3)

COC(=O)C(CC1CCCC1)c1ccc(S(C)(=O)=O)cc1 (stereo unspecified)
inactive: outcome (HACAT) | Potency (C33A) | Potency (CAOV3) | outcome (CASKI) | Potency (Es-2) | Potency (HeLa) | Potency (Hek293T) | Potency (JEG-3)

CC1CC2(O)OC(=O)C3=C2C(CCC3)[C@@]12C[C@@H](c1ccoc1)OC2=O (stereo partly specified)
inactive: outcome (HACAT) | Potency (C33A) | Potency (CAOV3) | outcome (CASKI) | Potency (Es-2) | Potency (HeLa) | Potency (Hek293T) | Potency (JEG-3)

C[C@@H]1O[C@@H](O[C@H]2[C@@H]3C=CO[C@@H](O[C@@H]4O[C@H](CO)[C@@H](O)[C@H](O)[C@H]4O)[C@@H]3[C@@]3(CO)O[C@@H]23)[C@H](O)[C@H](O)[C@H]1OC(=O)/C=C/c1ccc(O)cc1
inactive: outcome (HACAT) inactive [at 17.4 µM] | Potency (C33A) | Potency (CAOV3) | outcome (CASKI) | Potency (Es-2) | Potency (HeLa) | Potency (Hek293T) | Potency (JEG-3)

C=CC(C)(O)C1CC2C3(C)CCCC(C)(C)C3C(O)C(O)C2(C)O1 (stereo unspecified)
inactive: outcome (HACAT) | Potency (C33A) | Potency (CAOV3) | outcome (CASKI) | Potency (Es-2) | Potency (HeLa) | Potency (Hek293T) | Potency (JEG-3)

Cc1c(C)c(NCC(=O)N(C)C2CCN(Cc3ccc(C(N)=O)cc3)CC2)c(C)c(C)c1N
inactive: outcome (HACAT) | Potency (C33A) | Potency (CAOV3) | outcome (CASKI) | Potency (Es-2) | Potency (HeLa) | Potency (Hek293T) | Potency (JEG-3)

COc1ccc(C2COc3cc(O)ccc3C2)c(O)c1OC (stereo unspecified)
inactive: outcome (HACAT) | Potency (C33A) | Potency (CAOV3) | outcome (CASKI) | Potency (Es-2) | Potency (HeLa) | Potency (Hek293T) | Potency (JEG-3)

COC(=O)C1=CO[C@@H](O[C@@H]2O[C@H](CO[C@@H]3O[C@H](CO)[C@@H](O)[C@H](O)[C@H]3O)[C@@H](O)[C@H](O)[C@H]2O)[C@@H]2C(CO)=CC[C@H]12
inactive: outcome (HACAT) inactive [at 17.4 µM] | Potency (C33A) | Potency (CAOV3) | outcome (CASKI) | Potency (Es-2) | Potency (HeLa) | Potency (Hek293T) | Potency (JEG-3)

O=C(O)[C@H]1Cc2ccccc2CN1
inactive: outcome (HACAT) inactive [at 4.96 µM] | activity change, negative = cytotoxicity (C33A) -12.5% [at 6.55 µM] | activity change, negative = cytotoxicity (CAOV3) 20.2% [at 6.55 µM] | activity change, negative = cytotoxicity (CASKI) -0.242% [at 6.55 µM] | activity change, negative = cytotoxicity (Es-2) -0.653% [at 6.55 µM] | activity change, negative = cytotoxicity (HeLa) 1.2% [at 6.55 µM] | activity change, negative = cytotoxicity (Hek293T) 13.1% [at 6.55 µM] | activity change, negative = cytotoxicity (JEG-3) 1.96% [at 6.55 µM]

C=C(C)C1Cc2c(ccc3c2OCC(c2ccc(O)cc2O)C3)O1 (stereo unspecified)
inactive: outcome (HACAT) | Potency (C33A) | Potency (CAOV3) | outcome (CASKI) | Potency (Es-2) | Potency (HeLa) | Potency (Hek293T) | Potency (JEG-3)

CCOc1ccc(-c2cc(NC(=O)c3c(F)cccc3F)c(C(=O)O)s2)cc1
inactive: outcome (HACAT) | Potency (C33A) | Potency (CAOV3) | outcome (CASKI) | Potency (Es-2) | Potency (HeLa) | Potency (Hek293T) | Potency (JEG-3)

COc1cc(/C=C/C(=O)O[C@@H]2C[C@](O)(C(=O)O)C[C@@H](O)[C@H]2O)ccc1O
inactive: outcome (HACAT) | Potency (C33A) | Potency (CAOV3) | outcome (CASKI) | Potency (Es-2) | Potency (HeLa) | Potency (Hek293T) | Potency (JEG-3)

C=C1CCC2[C@](C)(CCC[C@]2(C)C(=O)O)[C@H]1CC/C(C)=C/C(=O)OC (stereo partly specified)
inactive: outcome (HACAT) | Potency (C33A) | Potency (CAOV3) | outcome (CASKI) | Potency (Es-2) | Potency (HeLa) | Potency (Hek293T) | Potency (JEG-3)

C[C@@H]1O[C@@H](O[C@H]2[C@H](OC(=O)[C@]34CCC(C)(C)C[C@H]3C3=CCC5[C@@]6(C)CC[C@H](O[C@@H]7O[C@H](CO[C@@H]8OC[C@H](O)[C@H](O)[C@H]8O)[C@@H](O)[C@H](O)[C@H]7O)C(C)(C)C6CC[C@@]5(C)[C@]3(C)C[C@H]4O)OC[C@@H](O)[C@@H]2O)[C@H](O)[C@H](O[C@@H]2OC[C@](O)(CO)[C@H]2O)[C@H]1O[C@@H]1OC[C@H](O)[C@H](O[C@@H]2OC[C@@H](O)[C@H](O)[C@H]2O)[C@H]1O (stereo partly specified)
inactive: outcome (HACAT) inactive [at 9.27 µM] | activity change, negative = cytotoxicity (C33A) -0.179% [at 6.55 µM] | activity change, negative = cytotoxicity (CAOV3) 23.4% [at 6.55 µM] | activity change, negative = cytotoxicity (CASKI) 9.95% [at 6.55 µM] | activity change, negative = cytotoxicity (Es-2) 8.45% [at 6.55 µM] | activity change, negative = cytotoxicity (HeLa) 22.1% [at 6.55 µM] | activity change, negative = cytotoxicity (Hek293T) 8.51% [at 6.55 µM] | activity change, negative = cytotoxicity (JEG-3) -2.51% [at 6.55 µM]

C=C1CCC(OC(C)=O)C2(C)CC3OC(=O)C(C)=C3CC12 (stereo unspecified)
inactive: outcome (HACAT) | Potency (C33A) | Potency (CAOV3) | outcome (CASKI) | Potency (Es-2) | Potency (HeLa) | Potency (Hek293T) | Potency (JEG-3)

CC(C)C1CCC(C(=O)N[C@@H](Cc2ccccc2)C(=O)O)CC1 (stereo partly specified)
inactive: outcome (HACAT) | Potency (C33A) | Potency (CAOV3) | outcome (CASKI) | Potency (Es-2) | Potency (HeLa) | Potency (Hek293T) | Potency (JEG-3)

CC1CC(=O)C2=C(O1)OC1(C)CCC3C(C)(C)C4OC4C(=O)C3(C)C1C2 (stereo unspecified)
inactive: outcome (HACAT) | Potency (C33A) | Potency (CAOV3) | outcome (CASKI) | Potency (Es-2) | Potency (HeLa) | Potency (Hek293T) | Potency (JEG-3)

CC(=O)O[C@H]1C[C@@H](O)C(C)(C)C2C[C@@H](OC(C)=O)[C@@]3(C)C4=CCC(C(CO)CC(O)C5OC5(C)C)[C@]4(C)CCC3[C@]21C (stereo partly specified)
inactive: outcome (HACAT) inactive [at 17.4 µM] | Potency (C33A) | Potency (CAOV3) | outcome (CASKI) | Potency (Es-2) | Potency (HeLa) | Potency (Hek293T) | Potency (JEG-3)

O=C(OC(C(F)(F)F)C(F)(F)F)N1CCN(Cc2cccc(Oc3ccccc3)c2)CC1
inactive: outcome (HACAT) | Potency (C33A) | Potency (CAOV3) | outcome (CASKI) | Potency (Es-2) | Potency (HeLa) | Potency (Hek293T) | Potency (JEG-3)

COc1cc(CCCO)ccc1O[C@@H]1O[C@H](CO)[C@@H](O)[C@H](O)[C@H]1O
inactive: outcome (HACAT) | Potency (C33A) | Potency (CAOV3) | outcome (CASKI) | Potency (Es-2) | Potency (HeLa) | Potency (Hek293T) | Potency (JEG-3)

COc1cnc(-c2ccc(Cn3c(CC(C)(C)C(=O)O)c(SC(C)(C)C)c4cc(OC[C@@H]5Cc6ccccc6N5C(C)=O)ccc43)cc2)nc1
inactive: outcome (HACAT) | Potency (C33A) | Potency (CAOV3) | outcome (CASKI) | Potency (Es-2) | Potency (HeLa) | Potency (Hek293T) | Potency (JEG-3)

C=C(CCO[C@@H]1O[C@H](CO)[C@@H](O)[C@H](O)[C@H]1O)C(=O)O
inactive: outcome (HACAT) | Potency (C33A) | Potency (CAOV3) | outcome (CASKI) | Potency (Es-2) | Potency (HeLa) | Potency (Hek293T) | Potency (JEG-3)

C=C(C(=O)OC)[C@]12O[C@@](C)(CC[C@@]3(O)/C(=C\C)C(=O)O[C@]3(C)C[C@@H]1OC(=O)C(CO)CN1CCCC1C(=O)O)CC2=O (stereo partly specified)
inactive: outcome (HACAT) inactive [at 17.4 µM] | Potency (C33A) | Potency (CAOV3) | outcome (CASKI) | Potency (Es-2) | Potency (HeLa) | Potency (Hek293T) | Potency (JEG-3)

COC(=O)C(CC1(O)c2ccccc2N2C(=O)C(C)(C)N(O)C21)n1cnc2ccccc2c1=O (stereo unspecified)
inactive: outcome (HACAT) inactive [at 17.4 µM] | Potency (C33A) | Potency (CAOV3) | outcome (CASKI) | Potency (Es-2) | Potency (HeLa) | Potency (Hek293T) | Potency (JEG-3)

Cc1c(NC(=O)N2CCOCC2)ccc2c1c1ccccc1n2C(C)C
inactive: outcome (HACAT) | Potency (C33A) | Potency (CAOV3) | outcome (CASKI) | Potency (Es-2) | Potency (HeLa) | Potency (Hek293T) | Potency (JEG-3)

C=C1CC[C@H]2[C@@](C)(CCC(O)[C@@]2(C)CO)[C@@H]1/C=C/C(=C\C(=O)O)C(=O)O (stereo partly specified)
inactive: outcome (HACAT) | Potency (C33A) | Potency (CAOV3) | outcome (CASKI) | Potency (Es-2) | Potency (HeLa) | Potency (Hek293T) | Potency (JEG-3)

CC(=O)OC(C)C(C)(O)C(=O)O[C@@H]1CC[C@]2(C)CC(=O)C(=C(C)C)C[C@H]2[C@]1(C)OC(C)=O (stereo partly specified)
inactive: outcome (HACAT) inactive [at 17.4 µM] | Potency (C33A) | Potency (CAOV3) | outcome (CASKI) | Potency (Es-2) | Potency (HeLa) | Potency (Hek293T) | Potency (JEG-3)
